Measurements reported in PubChem BioAssay.
“And” between values parts separate entries of the source, which are not always exact repeats. Equal values may be shown once. Records with an inconclusive call do not appear. The source made the active and inactive calls. Cut-off read from the data, not from the text of the source, unless noted: active = nuclear beta-catenin stimulation mostly above about 4.2% (no sharp cut-off); inactive = mostly below about 10%.

Key:
[1] = P. berghei load reduction in hepatocytes – cell-based, HepG2, luciferase luminescence, HepG2 viability, primary screen (AID 624349; in the data active = parasite load remaining mostly below about 12%, no sharp cut-off; inactive = mostly above about 10%;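 note: 100% = mean of DMSO negative control wells on the same plate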); conditions: P. berghei liver stage in HepG2, luciferase luminescence, concentration not given here; parasite load remaining: stronger effect = lower value; viability: measured here: HepG2 viability without parasites
[2] = Wnt pathway potentiators raising nuclear beta-catenin – imaging, WNT3A-conditioned medium, mouse C2C12, NPC library, primary screen (AID 1117326); conditions: stronger effect = higher value
[3] = stimulators of insulin release from INS-1E, primary screen, cell-based, 5 mM glucose, NPC library (AID 1117329;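 active = compound raises insulin release from rat beta cells at 5 mM glucose, no numeric limit stated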); conditions: rat INS-1E insulin secretion, at 10 µM, stronger effect = higher value
[4] = growth inhibition of GSK3B-pretreated HCT116 cells – cell-based, CellTiter-Glo, 0.2 to 20 µM (AID 1117336;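 active = compounds lowering colon cancer cell viability after pretreatment blocking the GSK3B kinase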); conditions: HCT116 viability after GSK3B inhibitor, at 20 µM, stronger effect = higher value
[5] = inhibition of endothelial tube formation, primary screen, imaging, VEGF stimulated, CD31 staining, tube area, NPC library (AID 1117340;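 active = compound that reduces growth-factor-driven endothelial tube area in a mixed cell culture, no cutoff stated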); conditions: VEGF-stimulated ADSC/ECFC co-culture, at 10 µM, stronger effect = higher value
[6] = GLP1 release stimulators, primary, NCI-H716, NPC library (AID 1117341;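 active = compound raises GLP1 secretion from the human gut endocrine cells, with no numeric limit stated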); conditions: NCI-H716 cells, at 10 µM, stronger effect = higher value
[7] = HCT116 colon cancer cell growth inhibition, primary screen, CellTiter-Glo luminescence, NPC library (AID 1117342;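 active = compounds that lower survival of HCT116 colon cancer cells in the luminescence readout, no numeric limit stated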); conditions: at 20 µM (top of the series)
[8] = reduced SW480 viability measured with CellTiter-Glo, NPC library, primary (AID 1117343;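 active = compounds that lower viability of the colon cancer cells in the luminescence readout, with no numeric limit stated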); conditions: CellTiter-Glo luminescence; at 20 µM (top of the series) unless noted
[9] = NPC library primary testing for decreased DLD-1 cell viability via CellTiter-Glo (AID 1117346;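 active = compounds that lower survival of DLD-1 colon cancer cells in the luminescence readout, no cutoff given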); conditions: DLD-1 viability, CellTiter-Glo luminescence; at 20 µM (top of the series)
[10] = viability loss with induced miR-34 in A549 – imaging, A549 dox-inducible miR-34, nuclei and caspase counts, primary screen (AID 1347080;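 active = compounds whose cell count with miR-34 switched on is under 0.7 times the count with it off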); conditions: A549 miR-34 inducible, Hoechst nuclei count, 48 h
[11] = MELAS cybrid and Rieske KO viability enhancers – cell-based, MELAS cybrids, Rieske KO mouse fibroblasts, CellTiter-Glo, primary screen (AID 1508586;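 active = mean z-score across replicates of 1.96 or higher in either the MELAS or the Rieske mutant cell line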;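 note: z relative to plate mean and SD of compound and empty wells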); conditions: low glucose
[12] = galactose survival enhancers in mitochondrial complex I cybrids – cell-based, galactose medium, ATP luminescence, primary screen (AID 1645843;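 active = z-score of at least 1.8 in each of two replicates, scored against plate mean and spread of sample wells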;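 note: positive z means more ATP and so rescue of galactose-driven cybrid death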); conditions: complex I mutant cybrid cells, 72 h, stronger effect = higher value
[13] = compounds altering viability of human ES cells (AID 493140; call rule not given here;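 note: cells exposed to compounds for four days before counting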); conditions: human embryonic stem cell survival screen; stronger effect = higher value
[14] = target: NAD(+) hydrolase SARM1 (Homo sapiens) (UniProt Q6SZW1); assay: blocking NAD cleavage by SARM1 SAM-TIR – cell lysate, NAD-Glo luminescence (AID 1508614;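 active = compound whose remaining NAD level is above about 45 nM, limit read from the data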;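 note: higher remaining NAD means stronger inhibition of SARM1 NADase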); conditions: SAM-TIR HEK293T lysate NADase, at 1 µM, stronger effect = higher value
NAD(+) hydrolase SARM1 (Homo sapiens), sequence (Q6SZW1 whole entry, looked up, the tested form may be a part): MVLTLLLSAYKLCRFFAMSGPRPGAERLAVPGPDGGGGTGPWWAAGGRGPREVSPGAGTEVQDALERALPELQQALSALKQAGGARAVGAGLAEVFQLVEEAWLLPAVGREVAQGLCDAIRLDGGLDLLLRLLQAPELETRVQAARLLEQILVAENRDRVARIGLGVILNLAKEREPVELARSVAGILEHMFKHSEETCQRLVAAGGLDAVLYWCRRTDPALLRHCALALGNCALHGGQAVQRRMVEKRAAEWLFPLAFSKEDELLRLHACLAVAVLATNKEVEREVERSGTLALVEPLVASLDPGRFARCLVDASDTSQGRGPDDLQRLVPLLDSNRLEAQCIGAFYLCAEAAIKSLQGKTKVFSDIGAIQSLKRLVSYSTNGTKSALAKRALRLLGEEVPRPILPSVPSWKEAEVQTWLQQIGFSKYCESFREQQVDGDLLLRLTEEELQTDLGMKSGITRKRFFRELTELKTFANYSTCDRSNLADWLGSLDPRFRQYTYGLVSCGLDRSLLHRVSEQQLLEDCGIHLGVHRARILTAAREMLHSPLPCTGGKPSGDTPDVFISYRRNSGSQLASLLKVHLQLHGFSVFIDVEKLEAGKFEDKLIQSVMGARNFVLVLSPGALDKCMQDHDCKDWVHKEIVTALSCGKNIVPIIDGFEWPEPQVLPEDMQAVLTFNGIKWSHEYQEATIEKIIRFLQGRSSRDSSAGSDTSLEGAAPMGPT

[15] = target: Mitogen-activated protein kinase 7 (Homo sapiens) (UniProt Q13164); assay: Gal4-ERK5 driven luciferase induction – cell-based, HTS, primary screen (AID 1508626;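 active = luciferase signal above three times the same-plate solvent-only control wells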;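 note: luciferase driven by Gal4-ERK5 fusion binding five Gal4 sites before minimal TATA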); conditions: HeLa Gal4-ERK5 transactivation, 18 h, at 5 µM, stronger effect = higher value
Mitogen-activated protein kinase 7 (Homo sapiens), sequence (Q13164 whole entry, looked up, the tested form may be a part): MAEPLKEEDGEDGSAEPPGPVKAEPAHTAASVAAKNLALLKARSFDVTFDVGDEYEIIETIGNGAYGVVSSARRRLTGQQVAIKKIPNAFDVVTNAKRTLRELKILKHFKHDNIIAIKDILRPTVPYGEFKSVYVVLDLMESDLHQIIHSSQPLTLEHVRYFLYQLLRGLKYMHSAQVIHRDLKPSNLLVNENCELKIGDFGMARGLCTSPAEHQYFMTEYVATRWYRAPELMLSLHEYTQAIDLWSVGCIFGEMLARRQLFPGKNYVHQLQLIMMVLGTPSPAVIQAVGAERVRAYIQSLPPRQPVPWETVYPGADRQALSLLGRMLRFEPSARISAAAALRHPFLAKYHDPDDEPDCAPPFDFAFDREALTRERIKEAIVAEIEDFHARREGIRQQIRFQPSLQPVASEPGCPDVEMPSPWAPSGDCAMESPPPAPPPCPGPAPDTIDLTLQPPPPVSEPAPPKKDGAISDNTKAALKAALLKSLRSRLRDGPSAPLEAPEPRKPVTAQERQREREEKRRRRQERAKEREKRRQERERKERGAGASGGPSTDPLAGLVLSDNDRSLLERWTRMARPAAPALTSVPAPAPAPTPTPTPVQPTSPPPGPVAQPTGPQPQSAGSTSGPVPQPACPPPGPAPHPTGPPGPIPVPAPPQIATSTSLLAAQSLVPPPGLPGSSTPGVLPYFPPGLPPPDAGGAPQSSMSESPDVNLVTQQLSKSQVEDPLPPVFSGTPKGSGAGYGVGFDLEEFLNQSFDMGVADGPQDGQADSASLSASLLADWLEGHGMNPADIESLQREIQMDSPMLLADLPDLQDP

[16] = target: ATP-dependent translocase ABCB1 (Homo sapiens) (UniProt P08183); assay: P-glycoprotein substrate transport blockade – cell-based (AID 377; in the data active = fluorescence slope change above about 50%); conditions: MDR1-expressing cells, fluorescent substrate accumulation slope; stronger effect = higher value; concentration not given here
ATP-dependent translocase ABCB1 (Homo sapiens), sequence (P08183 whole entry, looked up): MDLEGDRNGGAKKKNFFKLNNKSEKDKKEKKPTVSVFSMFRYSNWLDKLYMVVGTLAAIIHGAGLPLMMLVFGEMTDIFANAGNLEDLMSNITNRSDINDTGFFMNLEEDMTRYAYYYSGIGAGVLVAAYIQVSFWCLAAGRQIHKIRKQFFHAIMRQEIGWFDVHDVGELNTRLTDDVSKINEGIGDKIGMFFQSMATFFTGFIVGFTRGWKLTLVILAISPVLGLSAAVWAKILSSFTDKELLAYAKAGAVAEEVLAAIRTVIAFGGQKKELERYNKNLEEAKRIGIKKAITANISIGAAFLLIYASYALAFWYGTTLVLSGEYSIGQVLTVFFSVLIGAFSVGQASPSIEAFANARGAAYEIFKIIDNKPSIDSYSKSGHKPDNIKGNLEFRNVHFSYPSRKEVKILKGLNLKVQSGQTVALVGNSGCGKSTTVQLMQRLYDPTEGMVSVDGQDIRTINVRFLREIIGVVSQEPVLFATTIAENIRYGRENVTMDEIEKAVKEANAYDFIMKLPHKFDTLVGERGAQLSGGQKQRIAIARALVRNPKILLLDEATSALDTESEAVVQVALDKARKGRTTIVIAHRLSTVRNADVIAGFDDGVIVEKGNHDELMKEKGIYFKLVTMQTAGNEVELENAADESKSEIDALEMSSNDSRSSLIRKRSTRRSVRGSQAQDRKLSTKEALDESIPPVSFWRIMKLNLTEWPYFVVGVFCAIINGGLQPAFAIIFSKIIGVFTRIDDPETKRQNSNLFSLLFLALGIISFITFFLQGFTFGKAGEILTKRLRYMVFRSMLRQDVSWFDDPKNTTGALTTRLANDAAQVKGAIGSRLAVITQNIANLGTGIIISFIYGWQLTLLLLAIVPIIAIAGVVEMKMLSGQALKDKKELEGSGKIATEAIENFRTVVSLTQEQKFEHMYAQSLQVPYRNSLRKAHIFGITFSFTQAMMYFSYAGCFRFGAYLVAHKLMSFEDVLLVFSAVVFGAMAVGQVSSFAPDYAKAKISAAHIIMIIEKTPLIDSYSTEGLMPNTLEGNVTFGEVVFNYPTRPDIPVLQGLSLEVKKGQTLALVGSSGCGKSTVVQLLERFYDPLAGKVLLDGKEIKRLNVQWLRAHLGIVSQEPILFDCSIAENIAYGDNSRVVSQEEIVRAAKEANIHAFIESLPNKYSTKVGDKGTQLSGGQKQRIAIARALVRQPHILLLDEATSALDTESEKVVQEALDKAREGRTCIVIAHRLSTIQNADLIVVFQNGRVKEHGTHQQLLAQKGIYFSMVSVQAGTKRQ

[17] = stronger effect = lower value, cell number ratio, induced over uninduced
[18] = measured here: relative caspase fold change +Dox/-Dox
[19] = measured here: total cells with miR-34 induction, stronger effect = lower value
[20] = measured here: total cells without miR-34 induction
[21] = MELAS cybrid survival, CellTiter-Glo 48 h, stronger effect = higher value
[22] = Rieske KO mouse fibroblast survival, CellTiter-Glo 72 h

C=CCN1C[C@H](C(=O)N(CCCN(C)C)C(=O)NCC)C[C@@H]2c3cccc4[nH]cc(c34)C[C@H]21
parasite load remaining [1]: 25.1% (inactive) | viability [1]: 72% | nuclear beta-catenin stimulation ([2]; at 10 µM): -1.1% (inactive) | nuclear beta-catenin stimulation ([2]; stimulation, at 2 µM): 0.7% | insulin secretion stimulation [3]: 0% (inactive) | viability decrease [4]: -6.9% (inactive) | tube area decrease [5]: -11.9% (inactive) | GLP1 secretion stimulation [6]: 0.5% (inactive) | inhibition of viability [7]: -2% (inactive) | viability decrease (inhibition) [8]: 22.3% (inactive) | viability decrease (inhibition) [9]: 59% (active) | fold change [10, 17]: 0.881 (inactive) | fold change [10, 18]: 1.06 | cell count [10, 19]: 8560 | cell count [10, 20]: 9720 | z-score [11, 21]: -0.306 (inactive) | z-score [11, 22]: -1.44 | z-score [12]: -0.085 (inactive)

CC1(C)CC1C(=O)NC(=CCCCCSCC(N)C(=O)O)C(=O)O (stereo not given)
nuclear beta-catenin stimulation ([2]; at 10 µM): -2.2% (inactive) | nuclear beta-catenin stimulation ([2]; stimulation, at 2 µM): -0.6% | insulin secretion stimulation [3]: 2.2% (inactive) | viability decrease [4]: 15.4% (inactive) | tube area decrease [5]: 26.1% (inactive) | GLP1 secretion stimulation [6]: -4.3% (inactive) | inhibition of viability [7]: 37.8% (inactive) | viability decrease (inhibition) [8]: 28.9% (inactive) | viability decrease (inhibition) [9]: -4% (inactive) | fold change [10, 17]: 0.936 (inactive) | fold change [10, 18]: 1.99 | cell count [10, 19]: 9810 | cell count [10, 20]: 10500 | z-score [12]: 0.555 (inactive)

NS(=O)(=O)c1cc(C(=O)O)cc(N2CCCC2)c1Oc1ccccc1
survival [13]: 11.5 (inactive) | parasite load remaining [1]: 67.6% (inactive) | viability [1]: 80.6% | nuclear beta-catenin stimulation ([2]; at 10 µM): 0.5% (inactive) | nuclear beta-catenin stimulation ([2]; stimulation, at 2 µM): -0.6% | insulin secretion stimulation [3]: -1% (inactive) | viability decrease [4]: -7.05% (inactive) | tube area decrease [5]: -7% (inactive) | GLP1 secretion stimulation [6]: 1.1% (inactive) | inhibition of viability [7]: 6.7% (inactive) | viability decrease (inhibition) [8]: -4.4% (inactive) | viability decrease (inhibition) [9]: -15.4% (inactive) | fold change [10, 17]: 0.92 (inactive) | fold change [10, 18]: 0.688 | cell count [10, 19]: 8630 | cell count [10, 20]: 9380 | z-score [11, 21]: -0.17 (inactive) | z-score [11, 22]: -0.69

CC[N+](C)(CC)CCOC(=O)C1c2ccccc2Oc2ccccc21
survival [13]: 18.2 (inactive) | parasite load remaining [1]: 64.6% (inactive) | viability [1]: 67.1% | nuclear beta-catenin stimulation ([2]; at 10 µM): -0.9% (inactive) | nuclear beta-catenin stimulation ([2]; stimulation, at 2 µM): 0.8% | insulin secretion stimulation [3]: 2.6% (inactive) | viability decrease [4]: -10.2% (inactive) | tube area decrease [5]: -0.8% (inactive) | GLP1 secretion stimulation [6]: -4.5% (inactive) | inhibition of viability [7]: 6% (inactive) | viability decrease (inhibition) [8]: 1.5% (inactive) | viability decrease (inhibition) [9]: -6.1% (inactive) | fold change [10, 17]: 0.995 (inactive) | fold change [10, 18]: 0.614 | cell count [10, 19]: 9340 | cell count [10, 20]: 9380 | z-score [11, 21]: 0.613 (inactive) | z-score [11, 22]: 0.177

O=C(O)CCc1nc2ccccc2[nH]1
nuclear beta-catenin stimulation ([2]; at 10 µM): 2.8% (inactive) | nuclear beta-catenin stimulation ([2]; stimulation, at 2 µM): 2.5% | insulin secretion stimulation [3]: -1.6% (inactive) | viability decrease [4]: 3.65% (inactive) | tube area decrease [5]: -5.8% (inactive) | GLP1 secretion stimulation [6]: 3.5% (inactive) | inhibition of viability [7]: -11.8% (inactive) | viability decrease (inhibition) [8]: 106% (active) | viability decrease (inhibition) [9]: 5.2% (inactive) | fold change [10, 17]: 0.93 (inactive) | fold change [10, 18]: 1.12 | cell count [10, 19]: 8680 | cell count [10, 20]: 9340 | remaining NAD [14]: 10 nM (inactive)

CC(CNC1CCCCC1)OC(=O)c1ccccc1 (stereo not given)
survival [13]: 2.08 (inactive) | parasite load remaining [1]: 83.5% (inactive) | viability [1]: 92% | nuclear beta-catenin stimulation ([2]; at 10 µM): 0.9% (inactive) | nuclear beta-catenin stimulation ([2]; stimulation, at 2 µM): 2.3% | insulin secretion stimulation [3]: 5.6% (inactive) | viability decrease [4]: -14.5% (inactive) | tube area decrease [5]: 19.9% (inactive) | GLP1 secretion stimulation [6]: 3.9% (inactive) | inhibition of viability [7]: -12.8% (inactive) | viability decrease (inhibition) [8]: -11.7% (inactive) | viability decrease (inhibition) [9]: -10.5% (inactive) | fold change [10, 17]: 0.95 (inactive) | fold change [10, 18]: 0.946 | cell count [10, 19]: 9180 | cell count [10, 20]: 9670 | z-score [11, 21]: -0.814 (inactive) | z-score [11, 22]: -0.57

CCCCN1C[C@H](O)[C@@H](O)[C@H](O)[C@H]1CO
parasite load remaining [1]: 45.7% (inactive) | viability [1]: 77.5% | nuclear beta-catenin stimulation ([2]; at 10 µM): 2.8% (inactive) | nuclear beta-catenin stimulation ([2]; stimulation, at 2 µM): 0.2% | insulin secretion stimulation [3]: -1.2% (inactive) | viability decrease [4]: -13.2% (inactive) | tube area decrease [5]: 8.1% (inactive) | GLP1 secretion stimulation [6]: -0.1% (inactive) | inhibition of viability [7]: -0.5% (inactive) | viability decrease (inhibition) [8]: 23.4% (inactive) | viability decrease (inhibition) [9]: 3.5% (inactive) | fold change [10, 17]: 0.88 (inactive) | fold change [10, 18]: 0.958 | cell count [10, 19]: 9280 | cell count [10, 20]: 10500 | z-score [11, 21]: 0.308 (inactive) | z-score [11, 22]: -0.247 | z-score [12]: 0.145 (inactive)

OC[C@@H](O)[C@@H](O[C@@H]1O[C@H](CO)[C@H](O)[C@H](O)[C@H]1O)[C@H](O)[C@@H](O)CO
nuclear beta-catenin stimulation ([2]; at 10 µM): 2% (inactive) | nuclear beta-catenin stimulation ([2]; stimulation, at 2 µM): 0.9% | insulin secretion stimulation [3]: 2.3% (inactive) | viability decrease [4]: 22.6% (inactive) | tube area decrease [5]: -0.6% (inactive) | GLP1 secretion stimulation [6]: -0.5% (inactive) | inhibition of viability [7]: 6.7% (inactive) | viability decrease (inhibition) [8]: 20% (inactive) | viability decrease (inhibition) [9]: 3.4% (inactive) | fold change [10, 17]: 0.928 (inactive) | fold change [10, 18]: 0.884 | cell count [10, 19]: 8700 | cell count [10, 20]: 9370 | remaining NAD [14]: 10 nM (inactive) | luciferase signal [15]: 56 AU (inactive)

CN1CCCC(CC2c3ccccc3Sc3ccccc32)C1 (stereo not given)
fluorescence slope change [16]: 182% (active) | survival [13]: 1.75 (inactive) | parasite load remaining [1]: 16% (inactive) and 60.9% (inactive) | viability [1]: 59.4% and 67.6% | nuclear beta-catenin stimulation ([2]; at 10 µM): 0.2% (inactive) | nuclear beta-catenin stimulation ([2]; stimulation, at 2 µM): 1.3% | insulin secretion stimulation [3]: 20.3% (active) | viability decrease [4]: 45.1% (inactive) | tube area decrease [5]: 54.2% (active) | GLP1 secretion stimulation [6]: 20% (active) | inhibition of viability [7]: 86% (active) | viability decrease (inhibition) [8]: 110% (active) | viability decrease (inhibition) [9]: 77.8% (active) | fold change [10, 17]: 0.892 (inactive) | fold change [10, 18]: 1.45 | cell count [10, 19]: 6900 | cell count [10, 20]: 7740 | z-score [11, 21]: -0.486 (inactive) | z-score [11, 22]: 0.0453

NCCC(O)(P(=O)(O)O)P(=O)(O)O
parasite load remaining [1]: 25.4% (inactive) | viability [1]: 75% | nuclear beta-catenin stimulation ([2]; at 10 µM): 1.8% (inactive) | nuclear beta-catenin stimulation ([2]; stimulation, at 2 µM): -0.1% | insulin secretion stimulation [3]: -3.4% (inactive) | viability decrease [4]: -16% (inactive) | tube area decrease [5]: 8.2% (inactive) | GLP1 secretion stimulation [6]: 1.4% (inactive) | inhibition of viability [7]: -1.9% (inactive) | viability decrease (inhibition) [8]: 16.6% (inactive) | viability decrease (inhibition) [9]: -6.8% (inactive) | fold change [10, 17]: 0.878 (inactive) | fold change [10, 18]: 1.25 | cell count [10, 19]: 9450 | cell count [10, 20]: 10800 | z-score [11, 21]: 0.361 (inactive) | z-score [11, 22]: -0.434 | z-score [12]: 0.62 (inactive)
